Source: PubChem (Broad Institute)
The sample as a whole holds a higher share of hits than the screen did.
STK33 inh – blocks human STK33 kinase activity; Q9BYT3; ADP-Glo luminescence, MBP substrate; inhibition, % at 12.5 µM; 0.44% of 27,000 active; AID 2322; in the data active means inhibition above about 20%
Target sequence (Q9BYT3 whole entry, looked up): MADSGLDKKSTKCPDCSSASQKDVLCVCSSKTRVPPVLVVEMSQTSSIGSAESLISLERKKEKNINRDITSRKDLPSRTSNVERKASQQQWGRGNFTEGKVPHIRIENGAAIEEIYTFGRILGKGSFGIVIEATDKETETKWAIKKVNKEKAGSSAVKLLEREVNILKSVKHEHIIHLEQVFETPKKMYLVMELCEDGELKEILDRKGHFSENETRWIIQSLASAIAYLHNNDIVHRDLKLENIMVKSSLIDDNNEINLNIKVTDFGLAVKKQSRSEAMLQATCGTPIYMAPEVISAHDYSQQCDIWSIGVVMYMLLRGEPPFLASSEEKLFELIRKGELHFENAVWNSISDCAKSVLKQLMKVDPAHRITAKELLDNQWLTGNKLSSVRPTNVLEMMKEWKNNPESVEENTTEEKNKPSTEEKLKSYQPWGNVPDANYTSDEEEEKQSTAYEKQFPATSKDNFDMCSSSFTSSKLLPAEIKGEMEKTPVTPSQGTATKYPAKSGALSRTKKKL
NOMO-1 viab – STK33 inhibitor candidate reducing NOMO-1 cell viability. NOMO-1 AML viability, CellTiter-Glo luminescence, 72 h. AID 2330. 7.5% of 37,000 active. inhibition, % (concentration not given with the values); in the data active means inhibition above about 80%
PD-1 reverse act – activators reversing PD-1 mediated T-cell inhibition; primary human CD4 T cells, PD-L1 beads, CellTiter-Glo 96 h; activation, % (concentration not given with the values); 29,000 tested, under 10 active; AID 2316; call rule not given here;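 further: 0% = median vehicle wells and 100% = positive control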
An asterisk follows results filed as active; . = not tested or not shown.

SMILES | STK33 inh | NOMO-1 viab | PD-1 reverse act
COC(=O)[C@@]12C(=O)C(C)C(=O)[C@]1(C)C(C)=C[C@H]1[C@]3(C)CC[C@H](OC(C)=O)C(C)(C)[C@H]3CC[C@@]12C (stereo not given in full) | -3 | 17 | 3
Cc1cc(OC(=O)N(C)C)cc(=O)n1C | . | 17 | 0
c1cncc([C@H]2CCCCN2)c1 | -2 | -5 | .
C[C@]12CC[C@H]3[C@@H](CC[C@]4(O)C[C@@H](O)CC[C@]34C=O)[C@@]1(O)CC[C@@H]2C1=CC(=O)OC1 | -1 | 115* | .
N#C[C@@H](OC1OC(COC2OCC(O)C(O)C2O)C(O)C(O)C1O)c1ccccc1 (stereo not given in full) | -2 | 31 | 1
CCN1C[C@@]2(COC)C3[C@@H](OC)[C@H]4[C@@H]1[C@@]3(C1C[C@]3(O)[C@H](OC(=O)c5ccccc5)C1[C@]4(OC(C)=O)[C@@H](O)[C@H]3OC)[C@@H](OC)C[C@H]2O (stereo not given in full) | -1 | 56 | 1
O=[N+]([O-])c1c(NCCO)ccc2nonc12 | 6 | 6 | .
C=C1C(=O)O[C@@H]2/C=C(/C)CC/C=C(/C)C[C@@H](OC(=O)/C(=C/CO)CO)C12 (stereo not given in full) | -1 | 119* | -7
COC[C@H]([C@@H](O)[C@@H](O)C(=O)NCC[C@@H](C)c1nc(/C=C/C[C@H]2OC3(C[C@H](O)[C@H]2C)OC([C@@H](C[C@@H](O)[C@@H](C)[C@@H](O)[C@@H](C)/C=C(C)/C(C)=C/C=C/C(C)=C\C#N)OC)[C@@H](OP(=O)(O)O)C3(C)C)co1)N(C)C (stereo not given in full) | 2 | 139* | -42
C[C@@H]1O[C@@H](O[C@H]2C[C@@H](O)[C@]3(CO)[C@H]4[C@H](O)C[C@]5(C)[C@@H](C6=CC(=O)OC6)CC[C@]5(O)[C@@H]4CC[C@]3(O)C2)[C@H](O)[C@H](O)[C@H]1O | -6 | 119* | .
Clc1ccc(C2CC3CCC2N3)cn1 (stereo not given) | -1 | 12 | -2
C[C@@H]1O[C@@H](OC2CCC3(C)C4CCC5(C)C(C6=CC(=O)OC6)CCC5(O)C4CC[C@H]3C2)[C@H](O)[C@H](O)[C@H]1O (stereo not given in full) | -2 | 109* | -16
